For some of these results: Measured potencies and affinities stand elsewhere. The source made the active and inactive calls. Unless noted, the rule behind the calls is not given here.
Assays:
[1] = antimalarial activity against Dd2 strain (AID 2302;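 active = growth inhibition above 50% at the single 2 µM test dose, taken to imply half-maximal potency below 2 µM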;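 note: 0% = DMSO untreated growth and 100% = chloroquine plus artemisinin killed control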); details: P. falciparum Dd2 in RBCs, LDH growth readout, 72 h; at 2 µM; hits give high values
[2] = human hepatoma cell viability loss – ATP luminescence, cytotoxicity control for P. falciparum antimalarial project, primary screen (AID 2303;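 active = inhibition above 50%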;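 note: 0% = DMSO wells and 100% = digitonin-killed cells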); details: HepG2 viability, 24-48 h, at 10 µM, hits give high values
[3] = biological target: L-lactate dehydrogenase (Plasmodium falciparum (isolate CDC / Honduras)) (UniProt Q27743); test: PfLDH activity inhibition – cell lysate, 3D7 strain, counter-screen for P. falciparum growth inhibition project (AID 2304);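 note: 0% = vehicle and 100% = reference inhibitor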; details: P. falciparum 3D7 crude extract, LDH APAD/NBT absorbance; at 2 µM; hits give high values
Sequence of L-lactate dehydrogenase (Plasmodium falciparum (isolate CDC / Honduras)) (Q27743 whole entry, looked up): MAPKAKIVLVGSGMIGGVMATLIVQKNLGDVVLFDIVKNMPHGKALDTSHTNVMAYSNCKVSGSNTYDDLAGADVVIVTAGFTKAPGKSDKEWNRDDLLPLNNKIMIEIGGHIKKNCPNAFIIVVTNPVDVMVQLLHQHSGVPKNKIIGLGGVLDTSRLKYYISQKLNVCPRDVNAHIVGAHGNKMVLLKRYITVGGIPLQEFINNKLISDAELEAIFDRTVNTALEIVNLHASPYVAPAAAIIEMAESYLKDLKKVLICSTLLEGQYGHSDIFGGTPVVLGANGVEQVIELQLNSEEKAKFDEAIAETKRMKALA

[4] = inhibition of 3D7 malaria parasite growth – strain 3D7 (AID 2306);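 note: 0% = DMSO wells and 100% = chloroquine plus artemisinin control wells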; details: P. falciparum 3D7 erythrocytic growth, LDH absorbance, 72 h; at 2 µM; hits give high values
[5] = biological target: Calcium-dependent protein kinase 1 (Plasmodium falciparum (isolate 3D7)) (UniProt P62344); test: PfCDPK1 kinase inhibitors, biochemical, TCAMS library (AID 1159585; cut-off not given, nearly all actives have IC50 up to about 0.98 µM;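 note: inhibitors leave more ATP so luminescence rises with inhibition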); details: recombinant PfCDPK1, Kinase-Glo ATP depletion luminescence
Sequence of Calcium-dependent protein kinase 1 (Plasmodium falciparum (isolate 3D7)) (P62344 whole entry, looked up): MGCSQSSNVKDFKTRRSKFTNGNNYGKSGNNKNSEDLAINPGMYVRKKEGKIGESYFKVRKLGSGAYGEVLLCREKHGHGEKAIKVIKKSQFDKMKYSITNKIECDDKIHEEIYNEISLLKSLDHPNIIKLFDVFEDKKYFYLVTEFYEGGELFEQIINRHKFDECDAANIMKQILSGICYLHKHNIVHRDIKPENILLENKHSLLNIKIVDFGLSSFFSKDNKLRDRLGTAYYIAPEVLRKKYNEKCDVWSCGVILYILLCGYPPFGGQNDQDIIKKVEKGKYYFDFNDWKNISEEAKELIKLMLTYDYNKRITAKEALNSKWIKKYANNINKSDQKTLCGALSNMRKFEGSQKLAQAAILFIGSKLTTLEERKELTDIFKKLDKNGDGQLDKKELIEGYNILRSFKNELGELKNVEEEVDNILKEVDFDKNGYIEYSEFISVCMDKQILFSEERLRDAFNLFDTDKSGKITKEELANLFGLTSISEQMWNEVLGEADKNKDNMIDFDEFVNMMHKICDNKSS

[6] = biological target: Plasmodium falciparum protein kinase 6 (PK6, PF3D7_1337100) (UniProt Q8IDW1); test: PfPK6 kinase inhibitors, biochemical, TCAMS library (AID 1159586); details: recombinant PfPK6, Kinase-Glo ATP depletion luminescence
Sequence of Plasmodium falciparum protein kinase 6 (PK6, PF3D7_1337100) (Q8IDW1 1-305): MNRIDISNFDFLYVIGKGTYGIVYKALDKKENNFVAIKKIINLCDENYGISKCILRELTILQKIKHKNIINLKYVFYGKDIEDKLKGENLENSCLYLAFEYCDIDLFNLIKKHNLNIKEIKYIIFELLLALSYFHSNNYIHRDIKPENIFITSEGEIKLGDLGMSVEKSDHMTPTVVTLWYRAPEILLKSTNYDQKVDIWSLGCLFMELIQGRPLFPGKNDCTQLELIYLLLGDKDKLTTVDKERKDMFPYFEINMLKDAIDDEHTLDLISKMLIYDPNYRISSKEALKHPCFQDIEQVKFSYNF

[7] = biological target: Protein kinase 7 (PK7), Plasmodium falciparum 3D7 (PF3D7_0213400) (UniProt Q7YTF7); test: inhibition of Plasmodium PK7 catalytic activity – biochemical, TCAMS antimalarial set, Kinase-Glo luminescence (AID 1159587); details: recombinant PfPK7, Kinase-Glo ATP depletion luminescence
Sequence of Protein kinase 7 (PK7), Plasmodium falciparum 3D7 (PF3D7_0213400) (Q7YTF7 1-343): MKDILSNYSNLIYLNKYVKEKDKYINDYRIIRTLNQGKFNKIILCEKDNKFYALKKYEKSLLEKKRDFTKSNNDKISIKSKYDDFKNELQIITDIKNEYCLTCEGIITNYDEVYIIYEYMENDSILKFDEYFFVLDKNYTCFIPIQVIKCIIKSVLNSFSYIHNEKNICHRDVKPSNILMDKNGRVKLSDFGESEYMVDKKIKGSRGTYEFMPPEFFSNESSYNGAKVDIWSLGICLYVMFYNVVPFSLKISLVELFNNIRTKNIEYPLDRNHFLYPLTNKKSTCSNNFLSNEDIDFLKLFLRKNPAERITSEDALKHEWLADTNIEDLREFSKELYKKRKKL

[8] = biological target: Calcium-dependent protein kinase 4 (Plasmodium falciparum (isolate 3D7)) (UniProt Q8IBS5); test: PfCDPK4 kinase inhibitors, biochemical, TCAMS library (AID 1159588; cut-off not given, nearly all actives have IC50 up to about 0.91 µM); details: recombinant PfCDPK4, Kinase-Glo ATP depletion luminescence
Sequence of Calcium-dependent protein kinase 4 (Plasmodium falciparum (isolate 3D7)) (Q8IBS5 whole entry, looked up): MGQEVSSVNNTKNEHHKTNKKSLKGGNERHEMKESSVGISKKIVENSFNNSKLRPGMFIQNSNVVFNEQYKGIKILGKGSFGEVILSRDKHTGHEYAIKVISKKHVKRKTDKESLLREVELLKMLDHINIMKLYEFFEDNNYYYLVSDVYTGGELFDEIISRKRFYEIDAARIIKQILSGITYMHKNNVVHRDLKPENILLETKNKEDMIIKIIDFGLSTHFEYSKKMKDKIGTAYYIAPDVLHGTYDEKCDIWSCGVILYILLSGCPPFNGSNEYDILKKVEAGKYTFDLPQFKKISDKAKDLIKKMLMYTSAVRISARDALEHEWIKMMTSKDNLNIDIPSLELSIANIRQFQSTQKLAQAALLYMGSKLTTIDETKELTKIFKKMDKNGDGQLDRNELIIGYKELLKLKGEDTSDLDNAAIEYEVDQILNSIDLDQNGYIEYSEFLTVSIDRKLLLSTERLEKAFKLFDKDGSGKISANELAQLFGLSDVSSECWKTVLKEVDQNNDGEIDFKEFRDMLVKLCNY

c1ccc2cc3c(Nc4ccc(N5CCCCC5)cc4)ccnc3cc2c1
active: growth inhibition [4] 100%
inactive: growth inhibition [1] 36% | inhibition [2] 21% | inhibition [3] -4% | outcome [5] | outcome [6] | outcome [7] | outcome [8]

Cc1ccc(C)c(Sc2ccc(NC(=O)CN3CCN(C(=O)c4ccco4)CC3)cc2)c1
inactive: inhibition [2] 28% | inhibition [3] 1% | outcome [5] | outcome [6] | outcome [7] | outcome [8]
active: growth inhibition [1] 93% | growth inhibition [4] 96%

Cc1ccc(C2CCN(CCCCNC(=O)c3ccc(NC(=O)c4ccc(Cl)cc4)cc3)CC2)c(OCC2CC2)c1
inactive: inhibition [3] 0% | outcome [5] | outcome [6] | outcome [7] | outcome [8]
active: growth inhibition [1] 95% | inhibition [2] 63% | growth inhibition [4] 101%

Cc1cc(NN=Cc2ccc(F)cc2)c2ccc(F)cc2n1
inactive: growth inhibition [1] 30% | inhibition [2] -7% | inhibition [3] 0% | outcome [5] | outcome [6] | outcome [7] | outcome [8]
active: growth inhibition [4] 99%

CCOc1ccc(C=CC(=O)Nc2ccc3nc(N4CCN(C)CC4)cc(C)c3c2)cc1OC
inactive: inhibition [2] -2% | inhibition [3] -10% | outcome [5] | outcome [6] | outcome [7] | outcome [8]
active: growth inhibition [1] 70% | growth inhibition [4] 102%

O=C(Nc1cccc(CN2CCCN(Cc3ccc(O)cc3)CC2)c1)c1ccc2ccccc2n1
inactive: growth inhibition [1] 22% | inhibition [2] 13% | inhibition [3] -1% | outcome [5] | outcome [6] | outcome [7] | outcome [8]
active: growth inhibition [4] 90%

O=C(O)CCCN1CCCC(=C(c2ccccc2)c2ccccc2)C1
active: growth inhibition [4] 82%
inactive: growth inhibition [1] 2% | inhibition [2] -5% | inhibition [3] 0% | outcome [5] | outcome [6] | outcome [7] | outcome [8]

CN(C)c1ccc(-c2nnc(Sc3ccc(C#N)c([N+](=O)[O-])c3)n2Cc2ccco2)cc1
inactive: inhibition [2] 3% | inhibition [3] 3% | outcome [5] | outcome [6] | outcome [7] | outcome [8]
active: growth inhibition [1] 79% | growth inhibition [4] 95%

COc1cccc(-c2cc(C(F)(F)F)n3ncc(C(=O)Nc4cc(Cl)ccc4O)c3n2)c1
inactive: inhibition [2] -9% | inhibition [3] 5% | outcome [5] | outcome [6] | outcome [7] | outcome [8]
active: growth inhibition [1] 99% | growth inhibition [4] 99%

COc1ccc2nccc([C@@H](O)CN3CCC(NC(=O)C(c4cc5ccccc5o4)N4CCN(c5ccc(F)cc5)CC4)CC3)c2c1 (some centres undefined)
active: growth inhibition [1] 98% | growth inhibition [4] 100%
inactive: inhibition [2] 15% | inhibition [3] -1% | outcome [5] | outcome [6] | outcome [7] | outcome [8]

CN(C)c1cccc2c1nc(-c1ccco1)n2CC1CCCN1 (centres undefined)
active: growth inhibition [4] 86%
inactive: growth inhibition [1] 46% | inhibition [2] -1% | inhibition [3] 6% | outcome [5] | outcome [6] | outcome [7] | outcome [8]

CC(C)CCN1CCC(Oc2ccc(NC(=O)c3ccsc3)cc2Cl)CC1
active: growth inhibition [1] 81% | growth inhibition [4] 89%
inactive: inhibition [2] 19% | inhibition [3] 0% | outcome [5] | outcome [6] | outcome [7] | outcome [8]

O=C(C=Cc1ccc(Cl)c(Cl)c1)NCCCCCN1CCC(CCCNC(=O)c2ccc3c(c2)OCO3)CC1
active: growth inhibition [1] 64% | growth inhibition [4] 98%
inactive: inhibition [2] 38% | inhibition [3] -5% | outcome [5] | outcome [6] | outcome [7] | outcome [8]

NC(N)=Nc1cccc(NC(=O)Nc2cccc(N=C(N)N)c2)c1
active: growth inhibition [1] 71% | growth inhibition [4] 87%
inactive: inhibition [2] -7% | inhibition [3] 7% | outcome [5] | outcome [6] | outcome [7] | outcome [8]

COc1ccc2nccc(C(=O)NC3CCC(CCN4CCc5cc(C#N)ccc5C4)CC3)c2c1 (centres undefined)
active: growth inhibition [4] 97%
inactive: growth inhibition [1] 1% | inhibition [2] 12% | inhibition [3] 1% | outcome [5] | outcome [6] | outcome [7] | outcome [8]

c1cc(CNCCc2ccncc2)cc(-c2ccc(-c3nc4ccccc4[nH]3)cc2)c1
inactive: inhibition [2] 28% | inhibition [3] 5% | outcome [5] | outcome [6] | outcome [7] | outcome [8]
active: growth inhibition [1] 97% | growth inhibition [4] 99%

Oc1c(Cl)cc(-c2ccccc2)cc1CNC1CCCCC1
inactive: inhibition [2] 5% | inhibition [3] -5% | outcome [5] | outcome [6] | outcome [7] | outcome [8]
active: growth inhibition [1] 95% | growth inhibition [4] 97%

O=C(NCc1ccc(C(F)(F)F)cc1)c1cccc(-c2nnc(-c3cccc(-c4cncnc4)c3)o2)c1
active: growth inhibition [1] 79% | growth inhibition [4] 96%
inactive: inhibition [2] 13% | inhibition [3] -2% | outcome [5] | outcome [6] | outcome [7] | outcome [8]

CCN(CC)CCCNCc1ccc(-c2ccc(C(F)(F)F)cc2)cc1
inactive: growth inhibition [1] 35% | inhibition [3] -4% | outcome [5] | outcome [6] | outcome [7] | outcome [8]
active: inhibition [2] 53% | growth inhibition [4] 95%

COc1cc2c(cc1COc1ccccc1)CCN1Cc3cc(OC)c(OC)cc3CC21 (centres undefined)
active: growth inhibition [1] 84% | growth inhibition [4] 99%
inactive: inhibition [2] -1% | inhibition [3] 2% | outcome [5] | outcome [6] | outcome [7] | outcome [8]

Cc1cc(N)nc2ccc(-c3ccc(CN)cc3)cc12
inactive: inhibition [2] 4% | inhibition [3] -3% | outcome [5] | outcome [6] | outcome [7] | outcome [8]
active: growth inhibition [1] 93% | growth inhibition [4] 100%

COc1ccc(OC)c(NC(=O)C2c3ccccc3C(=O)N(CC(C)C)C2c2cccs2)c1 (centres undefined)
inactive: inhibition [2] 9% | inhibition [3] -5% | outcome [5] | outcome [6] | outcome [7] | outcome [8]
active: growth inhibition [1] 66% | growth inhibition [4] 100%

CCOC(=O)N1CCN(C(=O)Nc2ccc(Cl)cc2)CC1
active: growth inhibition [4] 92%
inactive: growth inhibition [1] -2% | inhibition [2] 4% | inhibition [3] 0% | outcome [5] | outcome [6] | outcome [7] | outcome [8]

COc1ccccc1N1CCN(CCCCNC(=O)c2ccc(NC(=O)c3ccc(OC(F)(F)F)cc3)cc2)CC1
inactive: growth inhibition [1] 39% | inhibition [2] 29% | inhibition [3] -6% | outcome [5] | outcome [6] | outcome [7] | outcome [8]
active: growth inhibition [4] 100%

CC[C@H](C)CNC(=O)c1ccnc(-c2cccc(CN(C)C3CCN(C)CC3)c2)c1
inactive: growth inhibition [1] 33% | inhibition [2] -19% | inhibition [3] -1% | outcome [5] | outcome [6] | outcome [7] | outcome [8]
active: growth inhibition [4] 100%

Cc1cc(C)c(-c2n[nH]c3c2C(c2cccc(Cl)c2)N(Cc2ccco2)C3=O)c(O)c1 (centres undefined)
active: growth inhibition [1] 89% | growth inhibition [4] 96%
inactive: inhibition [2] -3% | inhibition [3] -1% | outcome [5] | outcome [6] | outcome [7] | outcome [8]

O=[N+]([O-])c1ccc(Oc2ccccc2CNCC2CCN(CC3CCCCC3)CC2)cc1
inactive: growth inhibition [1] 28% | inhibition [2] 40% | inhibition [3] -2% | outcome [5] | outcome [6] | outcome [7] | outcome [8]
active: growth inhibition [4] 89%

COc1ccc(Cl)cc1N1CCN(CCCNC(=O)c2ccc(-c3nc4cc(Cl)c(C)cc4[nH]3)c(F)c2)CC1
active: growth inhibition [1] 91% | growth inhibition [4] 99%
inactive: inhibition [2] -1% | inhibition [3] -6% | outcome [5] | outcome [6] | outcome [7] | outcome [8]

CN(CCCCNC(=O)/C=C/c1ccccc1)C1CC2(CCN(C(=O)OC(C)(C)C)CC2)c2ccccc21 (centres undefined)
inactive: inhibition [2] 11% | inhibition [3] 1% | outcome [5] | outcome [6] | outcome [7] | outcome [8]
active: growth inhibition [1] 51% | growth inhibition [4] 87%

CC(=O)N(C)C1CCN(Cc2cccc(-c3ccc(-c4nc5ccc(F)cc5[nH]4)cc3)c2)C1 (centres undefined)
inactive: growth inhibition [1] 19% | inhibition [2] 24% | inhibition [3] 0% | outcome [5] | outcome [6] | outcome [7] | outcome [8]
active: growth inhibition [4] 92%

COc1ccc(-c2ccc(NC(=O)c3ccc(C#N)cc3)c(F)c2)cc1CN(C)CCN(C)C
active: growth inhibition [4] 88%
inactive: growth inhibition [1] 0% | inhibition [2] 24% | inhibition [3] -4% | outcome [5] | outcome [6] | outcome [7] | outcome [8]

Clc1ccc(CNc2nc(NCCc3cnc[nH]3)nc(Nc3ccc4c(c3)OCO4)n2)cc1
inactive: growth inhibition [1] 6% | inhibition [2] 8% | inhibition [3] -2% | outcome [5] | outcome [6] | outcome [7] | outcome [8]
active: growth inhibition [4] 84%

CC(C)(C)c1ccc(NC(=O)Nc2ccc(Cn3ncc(N4CCCNCC4)c(Cl)c3=O)cc2)cc1
inactive: growth inhibition [1] 33% | inhibition [2] -4% | inhibition [3] -7% | outcome [5] | outcome [6] | outcome [7] | outcome [8]
active: growth inhibition [4] 95%

Cc1cc(C2CCN(CCCCNC(=O)c3ccc(NC(=O)c4ccc(Cl)cc4)cc3)CC2)c(C)cc1OC(C)C
active: growth inhibition [1] 92% | growth inhibition [4] 100%
inactive: inhibition [2] 22% | inhibition [3] 7% | outcome [5] | outcome [6] | outcome [7] | outcome [8]

Cc1ccc(Nc2nc(C)cc(N3CCN(CCc4ccccc4)CC3)n2)cc1
active: growth inhibition [4] 93%
inactive: growth inhibition [1] 6% | inhibition [2] 6% | inhibition [3] -9% | outcome [5] | outcome [6] | outcome [7] | outcome [8]

N#Cc1cccc(NC(=O)Nc2cccc(OC3CCN(Cc4ccccc4)CC3)c2)c1
active: growth inhibition [4] 100%
inactive: growth inhibition [1] 48% | inhibition [2] 5% | inhibition [3] 1% | outcome [5] | outcome [6] | outcome [7] | outcome [8]

CN1CCC(Oc2cc(NC(=O)Nc3ccc(-c4ccncc4)c(Cl)c3)ccc2Cl)CC1
active: growth inhibition [1] 100% | growth inhibition [4] 99%
inactive: inhibition [2] 23% | inhibition [3] -5% | outcome [5] | outcome [6] | outcome [7] | outcome [8]

CCN(CC)S(=O)(=O)n1ncc2c3c(N)nc(N)nc3ccc21
inactive: growth inhibition [1] 16% | inhibition [3] 3% | outcome [5] | outcome [6] | outcome [7] | outcome [8]
active: inhibition [2] 67% | growth inhibition [4] 93%
